Assay results from PubChem BioAssay (NCATS).
Records with an inconclusive call do not appear. Values without a mark were called inactive. Activity calls are given as the source filed them. Calls follow the shape of the dose curve; as a rule, active = well fitted inhibition curve with a large enough effect; inconclusive = small, poorly fitted or top-dose-only effect; inactive = flat fitted curve, though single readings scatter.

The compounds below were run on MCC-26 (assay: qHTS assay to identify novel small-molecules to repurpose for Merkel cell carcinoma treatment (AID 1296009; also: nearly all actives have a fitted effect of over 60% in size)). Details: MCC and control cell lines, CellTiter-Glo viability, 72 h; series mostly up to 46 µM; activity change, negative = cytotoxicity: at the top concentration.
Description: MCC is a rare and aggressive neuroendocrine skin cancer with limited treatment options. Approximately 80% of MCCs have the Merkel cell polyomavirus (MCPyV) DNA integrated into the host genome (virus-positive: VP-MCC) and viral oncogenes drive oncogenesis. The remaining MCCs are virus-negative (VN-MCC) and are caused by UV mutagenesis. To identify novel treatments for VP-MCC and/or VN-MCC we screened three VP-MCC cell lines (WAGA, MKL-1, MKL-2), three VN-MCC cell lines (MCC-13, MCC-26, UISO), and four immortalized, non-transformed control cell lines (HaCaT, HEK293T, CRL7250, NIH-3T3) against ~2,400 compounds in the NCGC Pharmaceutical Collection (NPC) and ~1,900 compounds in the Mechanism Interrogation PlatE (MiPE). Using cell viability as a readout (CellTiter-Glo assay) we found both overlapping and distinct drugs that can be repurposed for the treatment of VP-MCC and VN-MCC.
A high-throughput screen was conducted in 1536-well white flat bottom plates (Corning) on a Kalypsys robotic system. Cell lines WAGA, MKL-1, MKL-2, MCC-13, MCC-26, UISO, HaCaT, HEK293T, CRL7250, and NIH-3T3 were screened against 2 small molecule annotated drug libraries NPC and MIPE in dose response (8 and 11 pt. respectively) measuring cell viability after 72 hours of incubation. […] A 1,536 pintool (Kalypsys) was used to transfer 23 nL of compound in DMSO to the 1,536-well assay plates. After 72 hr incubation at 37 degree celsius, 2.5 uL of CellTiter-Glo (Promega) was dispensed into each well using a BiorapTR. Plates were incubated at room temperature for 10 min, transferred to a ViewLux (PerkinElmer) and the luminescence was recorded using an exposure time of 2 seconds. Relative luminescence units (RLUs) were normalized to in-plate controls (no cells as a positive (cytotoxicity) control, DMSO as negative control) and the normalized data was processed using NCATS in-house software.
% is scaled to controls: 0 for no effect and ±100 for the full control effect; potency is read from the fitted curve at half-maximal effect.

Row | Structure (SMILES) | Potency | activity change, negative = cytotoxicity
1 | C[C@@]12OC(=O)[C@]1([C@@H](O)[C@@H]1C=CCCC1)NC(=O)[C@H]2CCCl | 0.833 µM (active) | 
2 | c1cc2c(cc1[C@H]1OC[C@H]3[C@H]1CO[C@H]3c1ccc3c(c1)OCO3)OCO2 |  | 1.12%
3 | c1cc2ccc3cccc4ccc(c1)c2c34 |  | -6.45% [at 92.7 µM]
4 | O=[N+]([O-])c1cc([N+](=O)[O-])c2ccccc2c1 |  | 14.8% [at 92.7 µM]
5 | C[C@]12Cc3cn[nH]c3C[C@@H]1CC[C@@H]1[C@H]2CC[C@@]2(C)[C@H]1CC[C@]2(C)O |  | 8.01%
6 | O=c1[nH]c2ccc(Cl)cc2c(N[C@@H]2CN3CCC2CC3)c1-c1nc2ccccc2[nH]1 | 7.43 µM (active) | 
7 | CC(C)NCC(O)c1ccc([N+](=O)[O-])cc1 (stereo not given) |  | -4.53%
8 | C#CC1(O)CCC2C3CCC4=CC(=O)CCC4(C)C3CCC21C (stereo not given) |  | -19.8%
9 | CCCC[N+]1(C)[C@H]2CC(OC(=O)[C@H](CO)c3ccccc3)C[C@H]1[C@H]1O[C@H]12 (stereo not given in full) |  | 4.3%
10 | O=C(Oc1ccc([N+](=O)[O-])cc1)N1CCC(C(O)(c2ccc3c(c2)OCO3)c2ccc3c(c2)OCO3)CC1 |  | 5.33%
11 | O=S(=O)(F)Cc1ccccc1 |  | -9.14%
12 | O=[N+]([O-])c1ccc([As](=O)(O)O)cc1 |  | 17.1%
13 | CC[C@@H]1[C@@H](C)O[C@@](O)([C@@H](C)[C@H](O)[C@H](C)[C@H]2OC(=O)C=CC=C[C@@H](C)[C@@H]([C@@H](C)[C@@H](O)[C@H](C)[C@@]3(O)C[C@H](O[C@H]4C[C@H](O)[C@H](O)[C@H](C)O4)[C@H](CC)[C@@H](C)O3)OC(=O)C=CC=C[C@@H]2C)C[C@H]1O[C@H]1C[C@H](O)[C@H](O)[C@H](C)O1 | 8.33 µM (active) | 
14 | C1CCC(NC2CCCCC2)CC1 |  | 5.87%
15 | CCCCCCCCc1ccc(O)cc1 |  | -36.9% [at 92.7 µM]
16 | CN(C)[C@@H]1C(=O)C(C(N)=O)=C(O)[C@@]2(O)C(=O)C3=C(O)c4c(O)cccc4[C@@](C)(O)[C@H]3[C@H](O)[C@@H]12 |  | 4.88%
17 | O=c1[nH]c2ccccc2n1C1CCN(Cc2ccc(-c3[nH]c4cc5ncnc5cc4nc3-c3ccccc3)cc2)CC1 |  | -2.88%
18 | COc1ccc2c(c1)CN(C)CC2c1ccc(Cl)c(Cl)c1 (stereo not given) |  | -17.7%
19 | S=C(SSC(=S)N1CCCCC1)N1CCCCC1 | 0.133 µM (active) | 
20 | C[C@@H]1[C@H](O)[C@@H](C)C=CC=CCCC=CC=CC=CC=C[C@H](O[C@H]2O[C@@H](C)[C@H](O)[C@@H](N)[C@@H]2O)CC2O[C@](O)(C[C@@H](O)[C@H](O)CC[C@@H](O)C[C@@H](O)C[C@@H](O)CC(=O)O[C@H]1C)C[C@H](O)[C@H]2C(=O)O |  | -5.86%

Row | Structure (SMILES) | Potency | activity change, negative = cytotoxicity
21 | O=C(O)COc1nc(Cl)c(Cl)cc1Cl |  | 5.55% [at 92.7 µM]
22 | CCN1CCN(C(=O)Cc2ccc(Nc3ncc(F)c(Nc4ccc(C(=O)Nc5ccccc5Cl)cc4)n3)cc2)CC1 |  | -13.2%
23 | CS(=O)(=O)c1ccc(C(=O)C2C(=O)CCCC2=O)c([N+](=O)[O-])c1 |  | 1.58% [at 92.7 µM]
24 | Nc1ccc(N=Nc2ccccc2)cc1 |  | -5.38% [at 92.7 µM]
25 | Oc1ccc2c3c1O[C@H]1c4[nH]c5c(c4C[C@@]4(O)[C@@H](C2)N(CC2CC2)CC[C@]314)C[C@@]1(O)[C@H]2Cc3ccc(O)c4c3[C@@]1(CCN2CC1CC1)[C@H]5O4 |  | 4.47%
26 | CCCCOC(=O)c1ccccc1C(=O)OCc1ccccc1 |  | -0.178% [at 92.7 µM]
27 | CCNC(=O)CC1N=C(c2ccc(Cl)cc2)c2cc(OC)ccc2-n2c(C)nnc21 (stereo not given) |  | -1.66%
28 | C1=C2CCCN[C@H]2[C@@H]2C[C@H]1[C@@H]1CCCCN1C2 |  | -0.931%
29 | COC(=O)[C@@H](N)CCCN=C(N)N[N+](=O)[O-] |  | 1.19%
30 | CCCCCCCCCCCCCCCC[N+](C)(C)C | 26.6 µM (active) | 
31 | C[C@H]1CCCC=CC2C[C@H](O)C[C@@H]2[C@H](O)C=CC(=O)O1 (stereo not given in full) |  | -86.5%
32 | O=C1C(I)=CC(=C(c2cc(I)c(O)c(I)c2)c2ccccc2C(=O)O)C=C1I |  | 16.2%
33 | CCC(=O)OC1CCC2C3CCC4=CC(=O)CC[C@@]4(C)C3CC[C@]12C (stereo not given in full) |  | 10.1%
34 | C#C[C@]1(O)C=C[C@@H]2[C@@H]3CCC4=CC(=O)CC[C@@H]4[C@H]3CC[C@@]21CC |  | -3.51%
35 | O=[N+]([O-])c1c(Cl)c(Cl)cc(Cl)c1Cl |  | -3.79% [at 92.7 µM]
36 | OCCCBr |  | 10.7% [at 92.7 µM]
37 | C=C1C[C@H]2[C@H]3CCC(=O)[C@@]3(C)CC[C@@H]2[C@@]2(C)C=CC(=O)C=C12 |  | 6.72%
38 | CC[C@@]1(O)C(=O)OCc2c1cc1n(c2=O)Cc2cc3ccccc3nc2-1 | 0.0743 µM (active) | 
39 | Cc1[nH]nc2ccc(-c3cncc(OC[C@@H](N)Cc4c[nH]c5ccccc45)c3)cc12 | 3.72 µM (active) | 
40 | Oc1ccc2c3c1O[C@H]1[C@@H](O)C=C[C@H]4[C@@H](C2)NCC[C@@]341 |  | -16.5% [at 92.7 µM]
